In the supplement of paper PMC6555819:

What follows are sequences tested on VDR:RXRa (NR concentration 270 nM, RXRa partner concentration 90 nM) (assay: PBM binding z-score (relative to random genomic background probes); higher = stronger binding; sequences stand for … in GC…GCGATTGACAGCGTAGAATGAAGG).
Procedure: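 Protein-binding microarray (Agilent 4x180K custom design, double-stranded 60-nt probes: 5' GC cap, 34-nt variable region, 24-nt constant primer region; full probe sequence given). Purified or IVT nuclear receptor:RXRα heterodimers (3:1 NR:RXRα, mostly 270:90 nM) or homodimers were incubated for 1 h in PBS with 2% milk and no ligand, then detected with Alexa488 antibodies. Fluorescence from o1-orientation probes (~5 replicates averaged) was converted to z-scores against 500 random hg19 background probes. Variable regions are seed direct-repeat (DR0–DR5) sites, all their single-nucleotide variants and half-site ablations.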

Sequence | PBM binding z-score
CGAACTAGGTCAAAGGACCGTGAAAGGCGACGTA | 1.03
CGAACTAGGTCACCCGGACAGTGAAGAGGTTGGA | 2.69
TCTAGTTGGTCAAAGGTCTCACACTCGAAATGCG | 1.42
CAATCTAGGTCAAAGGTCAAAGTCGAGCCAACCA | 6.74
CCTACGGGGCCAAAGGTCATTGATTCCAATGCTC | 5.3
TCGAGTAGGTTCCGGGGGCATTCAGGGATGAAGA | 2.54
TAGCATAGGTCATGCGGGCCAGTATAGTGTCGGC | 4.32
CCGACGGGGGCAGAAAGGTTACCATACCATCCGG | 4.49
ATAGAAAGGTCGAAGGTGAGTATACCCACCCGAA | 2.88
CCGAGTAGGTTAGGAGGGGGCATTCAGTGCGAAT | 4.91
CGAACTTGGTCACCAGGACAGTGAAGAGGTTGGA | 0.809
TAGCCTAGCTCATTCAGGGGCCAGTATAGAAAGC | -0.541
CGTCCAAGGTCAATGCTAGGCCAGTGAAAGCATT | 3.78
ACTAGGTGGTCAGCTGAGGTCACACACAATTCGG | 4.54
CGAACTAGGTCACCAGGACAGGGAAGAGGTTGGA | 1.91
CTATGTCGGTTAAGGGGGTCATTCAGTTTGAAAG | 6.77
CCTACTGGGCGAAGGTCATTGATCAGTCAAAGCA | 2.18
TCGAGTAGGTTACGGGGTCATTCAGGGATGAAGA | 6.34
CAACCTAGGTCACGAAAGGTCAAAGTCGAATGAC | 7.15
CTATGTAGGTTAAGGAGGTCATTCAGTTTGAAAG | 6.83

Sequence | PBM binding z-score
GCTGCTAGGTCAGGTTGGTCGGCTAACGGGTACG | 0.166
CGAACTAGGTCAACGACAGTGAATCTCCGCACGC | 1.27
CCGAGTAGGATACGAGGGGGCATTCAGTGCGAAT | 3.32
CGTCGGAGGACAGAAGGTCAGAGCTGTCCGCTTT | 0.797
CCTTACGGGTCAAGGTTATCGCACGGGTGGTACG | 3.69
CGTCCAAGGTCAAGGGCAGTGAAAGAGACTCGAA | 3.68
TAGCCTAGGTCATGGGCCAGTTTACCACGCGAAC | 2.61
CGAACTAGGTCATCGAGGACAGTGAATACATTGA | 6.12
CCAGACAGGTGAAAGGTCACTCAGTCTGGTACGC | 5.03
CGAACTAGGTCTCCAGGACAGTGAAGAGGTTGGA | -0.586
CCGAGTAGGTTACGAGGCGGCATTCAGTGCGAAT | -0.141
CGTCCAAGGTCATGGGAGGTCAGTGAAGACAGAT | 7.07
CAAAATAGGTCAAGGTCAAAGTCGGTTTGTGCCA | 5.51
CTATGTAGGTTAAGGGGGTCATTCCGTTTGAAAG | 7.25
TAGCCTAGGTCATTCAGGGGCCAGAATAGAAAGC | 3.17
ATGTGTAGGTTAGGGTCATTCAGAAAGTAGGGAA | 4.65
CCTACAGGGCCAAAGGTCATTGATTCCAATGCTC | 5.03
ATATGGAGGTTAGCTGGGGTCATTCAGACTAGGC | 6.86
TCATATAGGTAAAAGGTCAAAGTCGGTGTGGTAA | 5.3
CGTCCAAGGTCAATGCGAGGTCAGTGAAAGCATT | 6.22
